Results taken from PubChem BioAssay (Tox21).
Where “and” joins values, the source holds several entries; their conditions need not be identical. Equal entries are not always repeated. Inconclusive results are not listed. A structure can be active in one record and inactive in another. Calls of active or inactive are those of the source. Unless noted, the call rests on the fitted dose curve; in most records, active means well fitted curve in the direction sought with a large enough effect in the repeat runs; inconclusive means weak or mixed curves; inactive means no such curve, though single readings can be large; an effect the other way counts as inactive or inconclusive.

Experiments:
[1] = qHTS assay to test for compound auto fluorescence at 535 nm (green) in HEK293 cells (AID 720680)
[2] = qHTS assay to test for compound auto fluorescence at 535 nm (green) in HEK293 cell free culture (AID 720682)
Summary of the method: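 Each library compound, or DMSO control, is added by pintool to medium alone, comprising DMEM and 10% FBS. Emission at 535 nm following 485 nm excitation is quantified against fluorescein.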

[3] = qHTS assay to test for compound auto fluorescence at 590 nm (red) in HEK293 cell free culture (AID 720683)
Summary of the method: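 Red-channel autofluorescence of compounds in culture medium (DMEM, 10% FBS), no cells, measured at 540/590 nm. Rose Bengal sodium is the reference fluorophore for equivalence.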

[4] = qHTS assay to test for compound auto fluorescence at 590 nm (red) in HepG2 cell free culture (AID 720684)
Summary of the method: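 Plate contents were MEM with 10% FBS plus test compound or DMSO, no cells. Fluorescence was recorded with 540 nm excitation and 590 nm emission.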

[5] = qHTS assay to test for compound auto fluorescence at 460 nm (blue) in HepG2 cell free culture (AID 720685)
Summary of the method: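 Compound (23 nL) or DMSO pinned into cell-free MEM with 10% FBS; blue fluorescence read at 405/460 nm excitation/emission, expressed as auto-fluorescence equivalency to triamterene.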

[6] = qHTS assay to test for compound auto fluorescence at 535 nm (green) in HepG2 cell free culture (AID 720686)
[7] = qHTS assay to identify small molecule antagonists of the glucocorticoid receptor (GR) signaling pathway - cell viability counter screen (AID 720693); further: nearly all actives have a fitted effect of over 55% in size; further: potency means the concentration at half of the fitted maximal effect
[8] = qHTS assay to identify small molecule antagonists of the androgen receptor (AR) signaling pathway - cell viability counter screen (AID 743033; further: nearly all actives have a fitted effect of over 45% in size; further: potency means the concentration at half of the fitted maximal effect)
[9] = qHTS assay to identify small molecule antagonists of the androgen receptor (AR) signaling pathway using the MDA cell line - cell viability counter screen (AID 743041; further: nearly all actives have a fitted effect of over 45% in size; further: potency means the concentration at half of the fitted maximal effect)
Summary of the method: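 R1881-driven MDA-kb2 AR-luc cells, 3,000/well, were dosed with library compounds for 16 h; cell health came from CellTiter-Fluor fluorescence in the reporter wells.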

[10] = qHTS assay to test for compound auto fluorescence at 460 nm (blue) in HepG2 cells (AID 720687)
Summary of the method: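 Blue-channel autofluorescence (Ex/Em 405/460 nm, triamterene-equivalent) was measured after 1 hr compound exposure at 37 C, 5% CO2. Cells were HepG2, plated overnight at 37 C in MEM plus 10% FBS.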

[11] = molecular target: Glucocorticoid receptor (Homo sapiens) (UniProt P04150); assay: qHTS assay to identify small molecule agonists of the glucocorticoid receptor (GR) signaling pathway (AID 720691; active means well fitted activation curve with a large enough effect in the signal ratio in the repeat runs, not every such curve was filed as active; the % refers to the signal ratio)
Summary of the method: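 Agonist mode in a HeLa line carrying a GRE-controlled beta-lactamase reporter. Compounds act for 18 h at 37 C before a 2 h room-temperature FRET substrate step and fluorescence reading.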

[12] = molecular target: Glucocorticoid receptor (Homo sapiens) (UniProt P04150); assay: qHTS assay to identify small molecule antagonists of the glucocorticoid receptor (GR) signaling pathway (AID 720692; active means well fitted inhibition curve with a large enough effect in the signal ratio in the repeat runs, not every such curve was filed as active; the % refers to the signal ratio; further: potency means the concentration at half of the fitted maximal effect)
Summary of the method: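 Cells plated, rested 4 h at 37 C/5% CO2; compounds in DMSO pin-transferred; dexamethasone added to 5 nM final; 18 h at 37 C; B/G FRET substrate added, 2 h room temperature; fluorescence measured.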

[13] = qHTS assay for identifying genotoxic compounds that show differential cytotoxicity against isogenic chicken DT40 cell lines with known DNA damage response pathways - Rev3 mutant cell line (AID 743014); further: nearly all actives have a fitted effect of over 55% in size; further: potency means the concentration at half of the fitted maximal effect
[14] = qHTS assay for identifying genotoxic compounds that show differential cytotoxicity against isogenic chicken DT40 cell lines with known DNA damage response pathways - Rad54/Ku70 mutant cell line (AID 743015); further: nearly all actives have a fitted effect of over 60% in size; further: potency means the concentration at half of the fitted maximal effect
[15] = qHTS assay for identifying genotoxic compounds that show differential cytotoxicity against isogenic chicken DT40 cell lines with known DNA damage response pathways - wild type cell line (AID 743012); further: nearly all actives have a fitted effect of over 60% in size; further: potency means the concentration at half of the fitted maximal effect
Summary of the method: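 Cells (DT40 wild type, 300/well) are treated with DMSO-dissolved compounds after a ~0.5 h pre-incubation and kept 40 h at 37 C/5% CO2. Viability is then measured by CellTiter-Glo luminescence following 30 min at room temperature.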

[16] = molecular target: Androgen receptor (Homo sapiens) (UniProt P10275); assay: qHTS assay to identify small molecule antagonists of the androgen receptor (AR) signaling pathway (AID 743035; active means well fitted inhibition curve with a large enough effect in the signal ratio in the repeat runs, not every such curve was filed as active; the % refers to the signal ratio)
Summary of the method: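 Antagonism is scored as loss of R1881-driven beta-lactamase reporter expression in HEK293 cells carrying the reporter under a UAS element, after 16 h co-treatment at 37C and a 2 h room-temperature FRET substrate read.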

[17] = molecular target: Androgen receptor (Homo sapiens) (UniProt P10275); assay: qHTS assay to identify small molecule agonists of the androgen receptor (AR) signaling pathway (AID 743036; active means well fitted activation curve with a large enough effect in the signal ratio in the repeat runs, with a control signal flat, not every such curve was filed as active; the % refers to the signal ratio)
Summary of the method: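 Following a 4 h settling period, AR-UAS-bla HEK293 cells were dosed with compounds for 16 h at 37C. A 2 h room-temperature incubation with LiveBLAzer B/G FRET substrate preceded the fluorescence measurement.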

[18] = molecular target: Androgen receptor (Homo sapiens) (UniProt P10275); assay: qHTS assay to identify small molecule agonists of the androgen receptor (AR) signaling pathway using the MDA cell line (AID 743040; further: nearly all actives have a fitted effect of over 20% in size)
Summary of the method: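 After a 5 h incubation at 37C and 0% CO2, MDA-kb2 reporter cells were dosed with compounds in DMSO and kept 16 h under the same conditions. Luciferase activity was then read as luminescence with ONE-Glo.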

[19] = molecular target: Androgen receptor (Homo sapiens) (UniProt P10275); assay: qHTS assay to identify small molecule antagonists of the androgen receptor (AR) signaling pathway using the MDA cell line (AID 743042; further: nearly all actives have a fitted effect of over 55% in size; further: potency means the concentration at half of the fitted maximal effect)
Summary of the method: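 Antagonist mode: compounds plus R1881 agonist added to MDA-kb2 AR-luc cells, incubated 16 h at 37C. Luciferase reporter luminescence quantified, with multiplexed CellTiter-Fluor readout for cell viability.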

Measured: Potency

Chain of Glucocorticoid receptor (Homo sapiens) (P04150 whole entry, looked up): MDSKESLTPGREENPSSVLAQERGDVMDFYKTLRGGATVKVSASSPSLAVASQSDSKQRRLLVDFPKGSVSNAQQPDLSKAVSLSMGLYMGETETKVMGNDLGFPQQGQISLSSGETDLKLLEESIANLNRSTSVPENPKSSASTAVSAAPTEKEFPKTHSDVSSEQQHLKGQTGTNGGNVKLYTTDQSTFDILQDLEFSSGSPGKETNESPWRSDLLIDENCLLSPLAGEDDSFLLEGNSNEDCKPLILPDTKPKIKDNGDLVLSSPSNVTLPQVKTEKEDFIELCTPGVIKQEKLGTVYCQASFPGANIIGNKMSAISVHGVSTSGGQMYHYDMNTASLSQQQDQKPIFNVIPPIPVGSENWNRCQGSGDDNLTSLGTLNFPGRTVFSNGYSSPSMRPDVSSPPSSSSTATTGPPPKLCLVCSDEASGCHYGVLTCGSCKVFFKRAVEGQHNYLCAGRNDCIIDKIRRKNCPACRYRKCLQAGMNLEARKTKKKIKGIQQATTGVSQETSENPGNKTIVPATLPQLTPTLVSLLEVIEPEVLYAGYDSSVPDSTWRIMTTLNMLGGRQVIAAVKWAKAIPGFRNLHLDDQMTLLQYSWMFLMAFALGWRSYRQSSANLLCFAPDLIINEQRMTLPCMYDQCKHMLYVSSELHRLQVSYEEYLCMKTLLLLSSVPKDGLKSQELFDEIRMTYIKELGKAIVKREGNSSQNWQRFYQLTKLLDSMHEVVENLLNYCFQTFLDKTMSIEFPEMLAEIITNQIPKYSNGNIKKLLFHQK
Chain of Androgen receptor (Homo sapiens) (P10275 whole entry, looked up): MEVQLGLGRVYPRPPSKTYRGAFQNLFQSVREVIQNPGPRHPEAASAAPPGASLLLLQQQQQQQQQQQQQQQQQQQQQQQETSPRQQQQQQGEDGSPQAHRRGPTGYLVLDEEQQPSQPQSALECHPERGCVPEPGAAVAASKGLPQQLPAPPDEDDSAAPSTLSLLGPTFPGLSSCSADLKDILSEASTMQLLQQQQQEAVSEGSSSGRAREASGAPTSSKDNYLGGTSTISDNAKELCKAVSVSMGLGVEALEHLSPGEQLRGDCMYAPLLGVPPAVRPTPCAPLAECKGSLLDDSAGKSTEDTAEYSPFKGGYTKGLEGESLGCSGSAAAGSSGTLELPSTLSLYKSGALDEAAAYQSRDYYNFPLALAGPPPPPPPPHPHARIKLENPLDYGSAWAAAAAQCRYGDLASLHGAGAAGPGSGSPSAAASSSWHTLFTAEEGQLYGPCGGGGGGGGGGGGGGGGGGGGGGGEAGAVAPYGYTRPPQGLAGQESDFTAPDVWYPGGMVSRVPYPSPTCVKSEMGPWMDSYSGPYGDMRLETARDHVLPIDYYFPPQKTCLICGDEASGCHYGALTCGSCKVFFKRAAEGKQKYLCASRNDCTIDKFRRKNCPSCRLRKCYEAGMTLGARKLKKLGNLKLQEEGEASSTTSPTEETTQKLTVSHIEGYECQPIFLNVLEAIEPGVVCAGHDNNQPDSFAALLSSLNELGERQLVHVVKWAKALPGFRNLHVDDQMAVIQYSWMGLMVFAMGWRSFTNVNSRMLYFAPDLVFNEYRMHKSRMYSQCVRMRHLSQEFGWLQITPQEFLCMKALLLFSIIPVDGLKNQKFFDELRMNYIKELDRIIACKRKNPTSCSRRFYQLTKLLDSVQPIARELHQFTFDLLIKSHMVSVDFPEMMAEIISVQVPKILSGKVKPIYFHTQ

NCCN
inactive: [1] | [2] | [3] | [4] | [5] | [6] | [7] | [8] | [9]

C=CCOC(=O)C(=C)C
not listed: [15] | [16] | [17] | [18] | [19]
inactive: all other assays above

Nc1ccc2c(O)cc(S(=O)(=O)O)cc2c1
inactive: [1] | [2] | [3] | [4] | [6] | [11] | [7] | [14] | [8]

CC(=O)Oc1ccc(C(c2ccc(OC(C)=O)cc2)c2ccccn2)cc1
23.7 µM (active) and inactive: [15]
active: [19] 0.765 µM
not listed: [9] | [11] | [12] | [13] | [14]
inactive: all other assays above

CC(C)=CCO
not listed: [10] | [11] | [12] | [15] | [16] | [17] | [18] | [19]
inactive: all other assays above

Cc1ccc(S(=O)(=O)NCl)cc1
not listed: [3] | [16] | [17] | [18] | [19]
inactive: all other assays above

COc1ccc(C(=O)c2ccccc2O)c(O)c1
not listed: [10] | [15] | [16] | [17] | [18] | [19]
inactive: all other assays above

CCc1cccc2c3c([nH]c12)C(CC)(CC(=O)O)OCC3 (centres undefined)
not listed: [10] | [11] | [12] | [15]
inactive: all other assays above

C/C=C/C(=O)N(CC)c1ccccc1C
active: [15] 54.5 µM | [13] 54.5 µM
inactive and 48.6 µM (active): [14]
not listed: [10] | [16] | [17] | [18] | [19]
inactive: all other assays above

CN(C)/N=N/c1nc[nH]c1C(N)=O
not listed: [3] | [14] | [16] | [17] | [18] | [19]
inactive: all other assays above

CC(=O)[C@H]1CC[C@H]2[C@@H]3CC=C4C[C@@H](O)CC[C@]4(C)[C@H]3CC[C@]12C
inactive: [1] | [2] | [4] | [5] | [6] | [10] | [7] | [8] | [9]
active: [13] 0.485 µM

COCCOCCOCCO
not listed: [3] | [14] | [16] | [17] | [18] | [19]
inactive: all other assays above

CCCCCCOCCOCCO
not listed: [14] | [15] | [16] | [17] | [18] | [19]
inactive: all other assays above

Cc1cccc(Nc2ccccc2C(=O)O)c1C
not listed: [14] | [15] | [16] | [17] | [18] | [19]
inactive: all other assays above

C[C@]12CC[C@@H]3c4ccc(O)cc4CC[C@H]3[C@@H]1CC[C@@H]2O
active: [12] 4.25 µM and 2.18 µM | [7] 24.5 µM | [13] 23.7 µM and 54.4 µM and 54.5 µM
inactive: [1] | [2] | [3] | [4] | [5] | [6] | [8] | [9]

CC/C=C\C/C=C\C/C=C\CCCCCCCC(=O)O
inactive: [1] | [2] | [3] | [4] | [5] | [6] | [7] | [8] | [9]
inactive and 48.6 µM (active): [13]

Cc1ccc([N+](=O)[O-])c(C)c1
not listed: [14] | [16] | [17] | [18] | [19]
inactive: all other assays above

[Na+]
not listed: [3] | [16] | [17] | [18] | [19]
inactive: all other assays above

O=C(O)COCCN1CCN(C(c2ccccc2)c2ccc(Cl)cc2)CC1 (centres undefined)
inactive: [1] | [2] | [3] | [4] | [5] | [6] | [10] | [7] | [8] | [9]

CN(C)C
not listed: [11] | [12] | [15] | [16] | [17] | [18] | [19]
inactive: all other assays above

CN1CCOCC1
not listed: [3] | [16] | [17] | [18] | [19]
inactive: all other assays above

O=Cc1ccccc1C=O
active: [12] 6.16 µM | [7] 23.9 µM and 4.36 µM | [13] 8.41 µM and 2.17 µM | [9] 24.3 µM | [19] 8.63 µM
inactive: [1] | [2] | [3] | [4] | [5] | [6] | [8] | [18]

CC/C(=C(/CC)c1ccc(O)cc1)c1ccc(O)cc1
inactive: [1] | [2] | [3] | [4] | [5] | [6] | [10] | [9]
inactive and 48.6 µM (active): [8]
active: [15] 26.6 µM and 30.4 µM and 17.2 µM | [13] 29.8 µM and 27.3 µM

CCC(=O)O[C@H]1[C@H](O[C@@H]2[C@@H](C)[C@H](O[C@H]3C[C@@](C)(OC)[C@@H](O)[C@H](C)O3)[C@@H](C)C(=O)O[C@H](CC)[C@@](C)(O)[C@H](O)[C@@H](C)C(=O)[C@H](C)C[C@@]2(C)O)O[C@H](C)C[C@@H]1N(C)C
inactive and 20.3 µM (active): [13]
active: [15] 40.5 µM
not listed: [12] | [14] | [16] | [17] | [18] | [19]
inactive: all other assays above

COc1ccc(-c2coc3cc(O)cc(O)c3c2=O)cc1
inactive: [1] | [2] | [3] | [4] | [5] | [6] | [10] | [11] | [9]
active: [15] 54.5 µM | [13] 27.3 µM | [14] 27.3 µM

Nc1ccc2c(c1)C(=O)c1ccccc1C2=O
inactive: [1] | [2] | [4] | [5] | [6] | [10] | [11] | [7] | [9]
48.1 µM (active) and inactive: [8]
60 µM (active) and inactive: [13]
active: [14] 9.51 µM and 12.2 µM

NCCS(=O)(=O)O
not listed: [3] | [15] | [16] | [17] | [18] | [19]
inactive: all other assays above
